In the library only some 3% were active in any assay of this set; here they are far more common.
C8 TRAIL sens = sensitizes caspase-8 expressing cells to TRAIL; NB7+C8 cells + TRAIL, ATPlite viability luminescence; inhibition (viability loss, TRAIL sensitization), % at 10 µM; 360,000 tested, 1% active; AID 624354;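 active means compounds causing at least 50% loss of cell viability in the single-dose screen, relative to plate controls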
SENP8 block-1 = blocks the human protease SENP8. Q96LD8. purified SENP8, Z-RLRGG-aminoluciferin cleavage, luminescence. inhibition, % at 10 µM. 330,000 tested, 1.2% active; in the data active means inhibition above about 50%
Target sequence (Q96LD8 whole entry, looked up): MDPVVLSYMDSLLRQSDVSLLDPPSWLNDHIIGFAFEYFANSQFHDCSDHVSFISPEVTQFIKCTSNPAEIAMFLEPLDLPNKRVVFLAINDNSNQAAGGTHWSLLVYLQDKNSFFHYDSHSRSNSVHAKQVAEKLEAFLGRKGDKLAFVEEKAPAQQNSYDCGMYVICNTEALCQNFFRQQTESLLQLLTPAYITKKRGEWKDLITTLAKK
SENP7 block = inhibitors of human SENP7 protease; Q9BQF6; recombinant SENP7, Z-RLRGG-aminoluciferin luminescence, 40 min; inhibition, % at 5 µM; 330,000 tested, 1.5% active;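 active means inhibition above about 50% at the single test dose, limit read from the data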
SENP6 inh = blocks the human protease SENP6. Q9GZR1. Recombinant SENP6 catalytic domain, aminoluciferin luminescence. AID 2599. inhibition, % at 10 µM. 330,000 tested, 1.8% active;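 active means inhibition above about 50% at the single tested dose, limit read from the data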
SENP8 block-2 = inhibitors of human SENP8 protease | Q96LD8 | recombinant SENP8, Nedd8 substrate fluorescence | inhibition, % at 20 µM | 360,000 tested, 0.64% active | AID 602440; in the data active means inhibition mostly above about 40%, no sharp cut-off; inactive means mostly below about 27%
PPC-1+TRAIL kill = compounds killing PPC-1 cancer cells with TRAIL present (potentiator screen, no TRAIL-free arm). 220,000 tested, 0.41% active. PPC-1 cells + TRAIL, ATPLite viability luminescence. cell killing (% activity), % at 4 µM or 5 µM;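 active means cell killing above 50% in the first pass at 4 µM, then a duplicate retest at 5 µM averaging 50% or more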
PPC-1 tox = PPC-1 cell cytotoxicity; shares compounds with PPC-1+TRAIL kill; PPC-1 viability, ATPlite luminescence, overnight; cytotoxicity, % at 5 µM; 1,200 tested, 50% active; AID 1447;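 active means reconfirmed compounds whose average cytotoxicity reaches 50% or more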
SENP8 confirm = human SENP8 inhibition, confirmed; Recombinant SENP8, Z-RLRGG-aminoluciferin luminescence, 60 min; 6,200 tested, 40% active; AID 488912; inhibition, % at 12.5 µM; shares compounds with SENP7 block;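 active means mean inhibition across replicates above about 50%, limit read from the data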
SENP6 conf = confirmation of human SENP6 protease inhibitors | shares compounds with SENP7 block | recombinant SENP6, Z-RLRGG-aminoluciferin luminescence | inhibition, % at 12.5 µM | 6,200 tested, 58% active | AID 488915
SENP7 conf = human SENP7 inhibition, confirmed; recombinant SENP7, Z-RLRGG-aminoluciferin luminescence, 40 min; shares compounds with SENP7 block; inhibition, % at 12.5 µM; 6,200 tested, 69% active; AID 488917
Casp3 SENP sel = selectivity test for SENP inhibitors: human caspase-3 inhibition; shares compounds with SENP7 block; purified caspase-3, Z-DEVD-aminoluciferin luminescence, 60 min; inhibition, % at 12.5 µM; 6,200 tested, 60% active; AID 488918;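 active means mean inhibition above about 50%, limit read from the data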
Target sequence (P42574 28-227 limits assumed): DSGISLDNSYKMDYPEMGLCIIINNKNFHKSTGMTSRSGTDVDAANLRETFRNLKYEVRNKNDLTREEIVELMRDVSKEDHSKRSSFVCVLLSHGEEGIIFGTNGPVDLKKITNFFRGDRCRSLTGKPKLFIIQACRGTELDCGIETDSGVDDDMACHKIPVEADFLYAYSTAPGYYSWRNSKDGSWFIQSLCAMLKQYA
Luc interf = luminescence interference (SENP counter-screen); shares compounds with SENP7 block; inhibition, % at 12.5 µM; AID 488919; Pre-incubated SENP8/Z-RLRGG-aminoluciferin, luciferase luminescence interference; 6,200 tested, 39% active;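 active means mean inhibition above about 50% when retested at one dose, limit read from the data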
Of the large screens only hits and unclear results are named; the others gave an inactive call (follow-up assays come after a bar, where shown).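 How the source made its calls, unless noted: active means mean inhibition above about 50% in the one-dose retest (limit read from the data); inactive means the rest.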

O=C(O)c1ccc(CNCc2ccc(F)cc2)cc1	none
COc1ccc(N(CC(=O)NC2CC3CCC2C3)S(=O)(=O)c2ccc(C)cc2)cc1Cl (configuration not stated)	none (no result: SENP8 block-1, SENP7 block, SENP6 inh, PPC-1+TRAIL kill)
Cc1ccc(-c2n[nH]c(=O)c3ccccc23)cc1S(=O)(=O)N(C)C	none (no result: PPC-1+TRAIL kill)
CC(=O)Oc1ccc(-c2csc(Nc3ccccn3)n2)cc1	none (no result: SENP8 block-1, SENP7 block, SENP6 inh, PPC-1+TRAIL kill)
Fc1ccc(CSc2nc3ccccc3[nH]2)cc1	SENP8 block-1 71.0, SENP6 inh 82.9 | PPC-1 tox inactive | SENP8 confirm 82.6 | SENP6 conf 78.7 | SENP7 conf 93.9 | Casp3 SENP sel 74.2 | Luc interf 78.7
O=C(CSc1ncn[nH]1)Nc1nc(-c2ccccc2)cs1	none | PPC-1 tox inactive
Cc1ccccc1-c1nnn(Cc2cccc(S(=O)(=O)N3CCOCC3)c2)n1	none (no result: PPC-1+TRAIL kill)
Cc1ccc(/C=N/Nc2ccc3ccccc3n2)o1	C8 TRAIL sens 65, SENP8 block-1 85, SENP7 block 88, SENP6 inh 79, PPC-1+TRAIL kill 52 | PPC-1 tox 58 | SENP8 confirm 93 | SENP6 conf 93 | SENP7 conf 100 | Casp3 SENP sel 92 | Luc interf 85
Cc1ccc(NN2C(=O)C=C(c3ccc(Cl)cc3)C2=O)cc1	none | PPC-1 tox inactive
O=C(CN1C(=O)C2(OCCCO2)c2ccccc21)NCc1ccccc1	SENP7 block 52 | PPC-1 tox inactive | SENP8 confirm inactive | SENP6 conf inactive | SENP7 conf inactive | Casp3 SENP sel inactive | Luc interf inactive
O=C(Nc1nc2ccc(S(=O)(=O)N3CCCC3)cc2s1)c1cccs1	none
COc1ccc(N2CCN(c3ccc(NC(=O)C4CCCCC4)cc3C#N)CC2)cc1	none | PPC-1 tox inactive
Cc1ccc(C#CC[N+]2(CC#Cc3ccc(C)cc3)CCCCC2)cc1	none | PPC-1 tox inactive
N=c1cc(C2(O)CCCCC2)n2c(nc3ccccc32)s1	C8 TRAIL sens 84, SENP7 block 58, SENP6 inh 62, PPC-1+TRAIL kill 75 | PPC-1 tox 78 | SENP8 confirm inactive | SENP6 conf inactive | SENP7 conf 80 | Casp3 SENP sel 62 | Luc interf 54
Nc1c(C(=O)NCCN2CCOCC2)c2nc3ccccc3nc2n1CCc1ccccc1F	none | PPC-1 tox inactive
Cc1ccnc(NC(=O)/C=C/c2ccccc2Cl)c1	C8 TRAIL sens 55, SENP8 block-1 93, SENP7 block 98, SENP6 inh 96 | PPC-1 tox inactive | SENP8 confirm 82 | SENP6 conf 92 | SENP7 conf 91 | Casp3 SENP sel 94 | Luc interf 63
O=C(NCCCc1ccccc1)c1cncc(Br)c1	none (no result: PPC-1+TRAIL kill)
Cc1ccc(N/C=C/C(=O)c2ccc(C)cc2)cc1	none
O=C(CCl)N(Cc1cc(=O)[nH]c2ccccc12)c1ccccc1	none (no result: PPC-1+TRAIL kill)
COc1ccc(-c2nnc(-c3ccccc3)o2)cc1OC	SENP7 block 63.7, SENP6 inh 58.4 (no result: PPC-1+TRAIL kill) | SENP8 confirm inactive | SENP6 conf inactive | SENP7 conf 83.7 | Casp3 SENP sel 76.5 | Luc interf 68.0
O=C(/C=C/c1ccc(O)cc1)c1ccc(NC2=C(N3CCCCC3)C(=O)c3ccccc3C2=O)cc1	SENP8 block-1 67, SENP6 inh 76, PPC-1+TRAIL kill 70 | PPC-1 tox 58 | SENP8 confirm 64 | SENP6 conf 85 | SENP7 conf 77 | Casp3 SENP sel 95 | Luc interf 84
Cn1c(=NC(=O)c2ccco2)sc2ccccc21	C8 TRAIL sens 59, SENP7 block 52, SENP6 inh 67, PPC-1+TRAIL kill 50 | PPC-1 tox 53 | SENP8 confirm 54 | SENP6 conf 56 | SENP7 conf 84 | Casp3 SENP sel 79 | Luc interf inactive
Cc1ccc2sc(-c3ccc(NC(=O)/C=C\C(=O)O)cc3)nc2c1	SENP8 block-1 55, SENP6 inh 72 | PPC-1 tox inactive | SENP8 confirm inactive | SENP6 conf inactive | SENP7 conf inactive | Casp3 SENP sel inactive | Luc interf inactive
CC12CCC(C(=O)C1)C1(C)CCCC(=O)C21 (configuration not stated)	none (no result: SENP8 block-1, SENP7 block, SENP6 inh, PPC-1+TRAIL kill)
O=C(Nc1ccccn1)c1ccc2ccccc2n1	C8 TRAIL sens 55, SENP8 block-1 80, SENP7 block 89, SENP6 inh 90 | PPC-1 tox 52 | SENP8 confirm inactive | SENP6 conf 85 | SENP7 conf 97 | Casp3 SENP sel 86 | Luc interf 85
c1ccc(-n2nnc3c(N4CCOCC4)ncnc32)cc1	C8 TRAIL sens 66, SENP8 block-1 50, SENP7 block 75, SENP6 inh 81 | PPC-1 tox inactive | SENP8 confirm inactive | SENP6 conf inactive | SENP7 conf inactive | Casp3 SENP sel inactive | Luc interf inactive
Cc1cccc(Nc2ccccc2C(=O)OCC(=O)NCc2ccco2)c1C	none
N/C(=N\OC(=O)c1ccc(Cl)c(Cl)c1)c1ccccn1	C8 TRAIL sens 66, SENP8 block-1 68, SENP7 block 95, SENP6 inh 85 | PPC-1 tox inactive | SENP8 confirm inactive | SENP6 conf inactive | SENP7 conf 65 | Casp3 SENP sel 82 | Luc interf 59
N/C(=N\OC(=O)c1ccccc1Cl)c1ccccn1	C8 TRAIL sens 79, SENP8 block-1 93, SENP7 block 100, SENP6 inh 96, PPC-1+TRAIL kill 66 | PPC-1 tox 70 | SENP8 confirm 97 | SENP6 conf 98 | SENP7 conf 102 | Casp3 SENP sel 98 | Luc interf 97
O=C(/C=C/c1ccccc1)Nc1cccc(C(=O)O)c1	C8 TRAIL sens 81, SENP8 block-1 97, SENP7 block 100, SENP6 inh 99, PPC-1+TRAIL kill 64 | PPC-1 tox 61 | SENP8 confirm inactive | SENP6 conf 99 | SENP7 conf 103 | Casp3 SENP sel 95 | Luc interf 98

Screening results (PubChem BioAssay)
